Measured values published in PubChem BioAssay AID1508622 (National Center for Advancing Translational Sciences (NCATS), 2021).
A number with no mark means an inactive call. Activity calls are given as the source filed them. Calls follow the shape of the dose curve; as a rule, active = well fitted activation curve with a large enough effect; inconclusive = small, poorly fitted or top-dose-only effect; inactive = no such curve, though single readings can be large or run the other way.

test: Confirmatory qHTS for Identification of Small Molecule Activators of Huntingtin-Antisense Promoter Activity; details: HEK293 HTT-AS promoter firefly luciferase reporter, 24 h; series mostly up to 57.5 µM; activity change, positive = activation: at the top concentration
Outline: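 HEK293 luciferase reporter cells, 2,500/well, cultured 24 h, then exposed to compounds at up to 57.5 uM final for 24 h at 37C. Firefly luciferase luminescence read; normalized to vehicle (0%) and zero RLU (-100%).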
Potency is read from the fitted curve at half-maximal effect.

| SMILES | activity change, positive = activation | Potency |
| --- | --- | --- |
| COc1ccc(-c2noc(Cn3c(=O)c4ccccc4n(CC(=O)Nc4cccc(C(F)(F)F)c4)c3=O)n2)cc1 | -22.2% | – |
| CC(=O)N1CCCc2cc(S(=O)(=O)N(C)CC(=O)Nc3cccc(Cl)c3C)ccc21 | -37.9% | – |
| CCc1ccc(-n2c(SCC(=O)NC(C)CC)nc3n[nH]c(C)c3c2=N)cc1 (centres undefined) | -9.19% | – |
| CC(C)Cc1ccc(S(=O)(=O)Nc2ccc3[nH]c(=O)[nH]c3c2)cc1 | -68.6% | – |
| Cc1c(C(=O)Nc2ccc(F)cc2)oc2ccc(S(=O)(=O)N3CCCCCC3)cc12 | -29.7% | – |
| CCN1C(=O)c2ccccc2Sc2ccc(NC(=O)Nc3ccccc3OC)cc21 | -26.7% | – |
| CCOC(=O)c1ccc(N2C(=O)c3[nH]nc(-c4ccccc4)c3C2c2cccs2)cc1 (centres undefined) | -63.4% | – |
| CCc1ccc(NC(=O)c2ccc(F)c(S(=O)(=O)NCCc3ccc(OC)c(OC)c3)c2)cc1 | -35.1% | – |
| O=C1CCCc2cc(S(=O)(=O)NCC3CCC(C(=O)Nc4ccc(Cl)cc4)CC3)ccc2N1 (centres undefined) | -23.6% | – |
| Cn1cnc(S(=O)(=O)N2CCC(C(=O)Nc3ccc(Cl)c(C(F)(F)F)c3)CC2)c1 | -54.1% | – |
| Cc1cccc(NC(=O)c2ccc(F)c(S(=O)(=O)N(C)C3CCCCC3)c2)c1 | -81.5% | – |
| O=C1CSC2(C(=O)N(Cc3cccc(C(F)(F)F)c3)c3ccccc32)N1c1ccc(F)c(F)c1 (centres undefined) | -57.6% | – |
| O=C(NCc1ccc(F)cc1)c1ccc(CS(=O)(=O)c2ccc(Cl)cc2)o1 | -50.5% | – |
| Cc1ccc(C(=O)Nc2nnc(SCc3cc(=O)c4c(C)ccc(C)c4[nH]3)s2)cc1 | -35.2% | – |
| Cc1ccc(-c2onc(C)c2C)cc1S(=O)(=O)N1CCC(C)CC1 | -92.6% | – |
| O=C(CN(c1cccc(C(F)(F)F)c1)S(=O)(=O)c1ccccc1)Nc1cccc(Cl)c1 | -90.3% | – |
| COc1ccc(C(=O)N2CCC(c3nc4ccccc4s3)CC2)cc1Cl | -92.9% | – |
| CCc1ccc(NC(=O)c2ccc(F)c(S(=O)(=O)N3CCc4ccccc4C3)c2)cc1 | -90.5% | – |
| CCOc1ccc(-n2c(/C=C/c3cccc(F)c3)nc3cc(OC)c(OC)cc3c2=O)cc1 | -47.7% | – |
| CCN(Cc1ccccc1)C(=O)C1CCC(CNS(=O)(=O)c2ccc3c(c2)CCCC(=O)N3)CC1 (centres undefined) | -66% | – |

| SMILES | activity change, positive = activation | Potency |
| --- | --- | --- |
| CCc1ccccc1-n1nnc(-c2nsc(NC(=O)c3ccc(C)c(C)c3)n2)c1C | -72.1% | – |
| COc1ccc(-c2nc(CSCC(=O)N3CCN(c4cc(Cl)ccc4C)CC3)c(C)o2)cc1 | -93.9% | – |
| CCCCN(CC)C(=O)C1CCC(CNS(=O)(=O)c2cccc3nsnc23)CC1 (centres undefined) | -35.2% | – |
| COc1cc(CN(C(=O)c2ccc(OC(C)C)cc2)c2ccccn2)cc(OC)c1OC | -86.4% | – |
| CCN(CCCNC(=O)CSc1cc(=O)n(CC)c2ccccc12)c1cccc(C)c1 | -23.4% | – |
| COC(=O)c1ccccc1NC(=O)Cn1nc(C(F)(F)F)c2c1CCCC2 | -16.2% | – |
| Cc1noc(/C=C/c2ccccc2F)c1S(=O)(=O)N1CCC(C(=O)Nc2ccc(C#N)cc2)CC1 | -45.9% | – |
| CCCN(C(=O)COc1cc(=O)n(CC)c2ccccc12)c1ccc(C(C)C)cc1 | -11.8% | – |
| Cc1ccc(NCc2cccn2-c2nnc(N3CCC(C(=O)NCCC(C)C)CC3)s2)cc1 | -47.9% | – |
| CCOC(=O)c1cc(-c2ccccc2)n(CCC(=O)Nc2ccc(OC)c(Cl)c2)c1C | -18.6% | – |
| CCCOC(=O)c1cccc(NC(=O)c2c(-c3ccccc3Cl)noc2C)c1 | -33.5% | – |
| CCN1C(=O)c2ccccc2Sc2ccc(NC(=O)c3ccc(C)c(F)c3)cc21 | -22.3% | – |
| CCOC(=O)c1ccc(Nc2nc3nonc3nc2Nc2cccc(C)c2C)cc1 | -92.9% | – |
| O=c1[nH]c2ccc(NCc3ccc(-c4ccccc4)o3)cc2[nH]1 | -25.6% | – |
| COc1ccc(N(CC(=O)N2CCN(c3cccc(C)c3C)CC2)S(=O)(=O)c2c(C)noc2C)cc1 | -28.1% | – |
| CCc1cccc(C)c1NC(=O)Cn1cc2c(n1)CCCC2 | -85.6% | – |
| CCc1ccc2c(c1)-c1ccccc1S(=O)(=O)N2CC(=O)N1CCCCC1 | – | 9.53 µM (active) |
| Cc1csc2nc(COC(=O)c3ccccc3NC(=O)c3ccccc3Cl)cc(=O)n12 | 8.8% | – |
| COc1cc(OC)c(OC)cc1CN1CCc2nc(N3CCN(c4ncccn4)CC3)ncc2C1 | -35.1% | – |
